# Source: PubChem BioAssay (Tox21)
# A number with no mark means an inactive call. Results filed as inconclusive are left out. A call without a number means that no potency is given here. Calls of active or inactive are those of the source. Unless noted, calls come from the whole dose curve.
# How the values were obtained:
# [1] = Nuclear factor erythroid 2-related factor 2/antioxidant responsive element (Nrf2/ARE) small molecule agonists: qHTS cell viability counter screen in human keratinocytes (AID 1919968; active = well fitted curve in the direction sought with a large enough effect in the repeat runs; an effect the other way counts as inactive or inconclusive; note: nearly all actives have a fitted effect of over 55% in size)
# Procedure, shortened: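 After a 5 h attachment period, ARE-reporter keratinocytes were dosed with compounds in DMSO and then cultured 23 h at 37 C. Cell viability came from CellTiter-Fluor signal read after a further 1 h.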
# [2] = Nuclear factor erythroid 2-related factor 2/antioxidant responsive element (Nrf2/ARE) small molecule agonists: luciferase reporter gene qHTS assay in human keratinocytes (AID 1919969); note: nearly all actives have a fitted effect of over 35% in size; note: potency is the fitted concentration of half-maximal effect
# [3] = molecular target: Gonadotropin-releasing hormone receptor (Homo sapiens) (UniProt P30968); test: Human gonadotropin-releasing hormone receptor (GnRHR) small molecule agonists, calcium flux assay in GnRHR-HEK293 cells (AID 1920063); note: nearly all actives have a fitted effect of over 35% in size
# Sequence of Gonadotropin-releasing hormone receptor (Homo sapiens) (P30968 whole entry, looked up): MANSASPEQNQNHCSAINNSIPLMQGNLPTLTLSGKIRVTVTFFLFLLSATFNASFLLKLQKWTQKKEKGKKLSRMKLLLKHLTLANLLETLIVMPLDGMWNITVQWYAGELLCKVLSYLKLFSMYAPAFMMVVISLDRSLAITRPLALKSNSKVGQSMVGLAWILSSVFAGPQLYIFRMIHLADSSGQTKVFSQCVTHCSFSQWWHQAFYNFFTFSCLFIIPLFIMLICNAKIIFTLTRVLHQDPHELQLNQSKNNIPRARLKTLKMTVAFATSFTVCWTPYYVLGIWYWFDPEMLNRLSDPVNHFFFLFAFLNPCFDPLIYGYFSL
# Procedure, shortened: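 We seeded human GnRHR-expressing HEK293 cells for 18 hours, loaded them with calcium dye for an hour at 37 C, added test compounds, and recorded fluorescence intensity kinetically for three minutes.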
# [4] = molecular target: KiSS-1 receptor (Homo sapiens) (UniProt Q969F8); test: Human kisspeptin (KISS1R) small molecule agonists, calcium flux assay in KISS1R-HEK293 cells (AID 1920064; active = well fitted curve in the direction sought with a large enough effect in the repeat runs; an effect the other way counts as inactive or inconclusive)
# Sequence of KiSS-1 receptor (Homo sapiens) (Q969F8 whole entry, looked up): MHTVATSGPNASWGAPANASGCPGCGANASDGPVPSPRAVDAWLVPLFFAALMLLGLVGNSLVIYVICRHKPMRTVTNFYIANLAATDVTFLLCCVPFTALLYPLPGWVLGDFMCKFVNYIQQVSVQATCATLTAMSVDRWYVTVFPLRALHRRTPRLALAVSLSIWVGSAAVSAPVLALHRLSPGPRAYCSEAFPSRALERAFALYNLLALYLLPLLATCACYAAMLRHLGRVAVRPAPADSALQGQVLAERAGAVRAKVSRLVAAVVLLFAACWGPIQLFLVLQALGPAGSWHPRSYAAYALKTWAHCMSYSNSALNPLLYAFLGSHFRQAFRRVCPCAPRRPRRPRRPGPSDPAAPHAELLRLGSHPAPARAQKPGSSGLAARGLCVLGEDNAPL
# Procedure, shortened: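 Kinetic calcium assay, 1 s sampling over 3 min at Ex/Em 480/540, in HEK293 cells engineered with human KISS1R; compounds delivered in DMSO after 1 h dye loading.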
# [5] = G protein-coupled receptor (GPCR) small molecule agonists, calcium flux assay: HEK293 wild type cell line counter screen (AID 1920065)
# Procedure, shortened: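 Calcium-sensitive dye, loaded 1 h at 37 C into cells cultured 18 h, reports compound-evoked calcium release as fluorescence (Ex/Em 480/540), measured over 3 min. Agonist mode; 15-point titrations, triplicate.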
# [6] = p53 small molecule agonists, cell-based qHTS assay with human liver microsomes: qHTS cell viability counter screen (AID 1963579); note: nearly all actives have a fitted effect of over 45% in size
# Procedure, shortened: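 p53RE-bla cells, 4,000/well, dosed 5 hours after plating, with human liver microsomes (0.5 mg/mL final) plus NADPH (0.5 mg/mL final), 16 hours at 37 C. Viability read as CellTiter-Glo luminescence after 30 min at room temperature.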
# [7] = p53 small molecule agonists, cell-based qHTS assay with rat liver microsomes: qHTS cell viability counter screen (AID 1963580); note: nearly all actives have a fitted effect of over 45% in size
# Procedure, shortened: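 Intracellular ATP, by CellTiter-Glo luminescence, defines viability. HCT-116 p53RE-bla cells, 4,000 per well, were compound-treated in the presence of rat liver microsomes and NADPH for 16 h at 37 C.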
# [8] = p53 small molecule agonists, cell-based qHTS assay: qHTS cell viability counter screen (AID 1963581); note: nearly all actives have a fitted effect of over 45% in size
# Procedure, shortened: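 Following 5 h attachment, HCT-116 p53RE-bla cells took up compound for 16 h at 37 C; the reporter was read with B/G FRET substrate (2 h RT), and viability then via CellTiter-Glo ATP luminescence.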
# [9] = molecular target: 5-hydroxytryptamine receptor 2A (Homo sapiens) (UniProt P28223); test: 5-hydroxytryptamine receptor 2A (HTR2A) small molecule antagonists, cell-based qHTS assay (AID 1963586); note: nearly all actives have a fitted effect of over 45% in size; note: potency is the fitted concentration of half-maximal effect
# Sequence of 5-hydroxytryptamine receptor 2A (Homo sapiens) (P28223 whole entry, looked up): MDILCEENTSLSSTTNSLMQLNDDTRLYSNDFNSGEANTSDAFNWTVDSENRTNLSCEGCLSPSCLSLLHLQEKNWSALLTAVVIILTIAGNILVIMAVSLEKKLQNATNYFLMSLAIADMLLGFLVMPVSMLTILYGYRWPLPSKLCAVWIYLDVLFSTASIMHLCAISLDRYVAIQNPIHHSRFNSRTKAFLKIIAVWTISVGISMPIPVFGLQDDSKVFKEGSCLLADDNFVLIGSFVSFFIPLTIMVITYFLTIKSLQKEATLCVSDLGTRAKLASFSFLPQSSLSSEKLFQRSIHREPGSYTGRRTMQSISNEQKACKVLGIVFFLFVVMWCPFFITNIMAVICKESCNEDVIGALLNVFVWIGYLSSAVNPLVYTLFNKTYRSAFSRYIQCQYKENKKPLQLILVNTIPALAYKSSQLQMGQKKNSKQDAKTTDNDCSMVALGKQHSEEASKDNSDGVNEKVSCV
# Procedure, shortened: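 Antagonist-mode intracellular calcium assay: DOI (4 nM) added after 5 min compound pre-incubation at room temperature to dye-loaded HTR2A-CHO cells. Fluorescence followed for 3 min, sampled every second.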
# [10] = molecular target: 5-hydroxytryptamine receptor 2A (Homo sapiens) (UniProt P28223); test: 5-hydroxytryptamine receptor 2A (HTR2A) small molecule agonists, cell-based qHTS assay (AID 1963587); note: nearly all actives have a fitted effect of over 30% in size
# Procedure, shortened: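 Kinetic calcium-flux fluorescence (2 min, 1 sec intervals) after compound addition in agonist mode. HTR2A-CHO cells were cultured 18 h, then dye-loaded 1 h at 37 C.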
# [11] = molecular target: Muscarinic acetylcholine receptor M1 (Homo sapiens) (UniProt P11229); test: Cholinergic receptor muscarinic 1 (CHRM1) small molecule antagonists, cell-based qHTS assay (AID 1963588); note: nearly all actives have a fitted effect of over 40% in size
# Sequence of Muscarinic acetylcholine receptor M1 (Homo sapiens) (P11229 whole entry, looked up): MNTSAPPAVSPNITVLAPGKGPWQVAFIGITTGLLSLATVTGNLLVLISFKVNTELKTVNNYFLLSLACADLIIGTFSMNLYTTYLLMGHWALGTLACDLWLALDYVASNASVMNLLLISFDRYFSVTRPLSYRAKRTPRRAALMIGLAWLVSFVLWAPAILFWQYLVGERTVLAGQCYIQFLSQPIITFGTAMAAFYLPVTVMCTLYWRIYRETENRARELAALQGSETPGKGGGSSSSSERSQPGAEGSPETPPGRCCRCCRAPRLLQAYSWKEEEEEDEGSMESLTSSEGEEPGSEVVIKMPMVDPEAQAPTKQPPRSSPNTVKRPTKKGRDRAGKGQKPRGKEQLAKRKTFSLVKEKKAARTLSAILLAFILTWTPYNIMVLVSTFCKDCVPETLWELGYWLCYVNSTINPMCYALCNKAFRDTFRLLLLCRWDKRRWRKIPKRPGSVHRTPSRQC
# Procedure, shortened: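 CHRM1-CHO calcium-flux assay, antagonist mode. Cells were seeded 18 h, dye-loaded 1 h at 37 C and given compound for 5 min at RT, then acetylcholine was added at 50nM. FDSS fluorescence was read 3 min; 15 concentrations, three runs.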
# [12] = molecular target: Muscarinic acetylcholine receptor M1 (Homo sapiens) (UniProt P11229); test: Cholinergic receptor muscarinic 1 (CHRM1) small molecule agonists, cell-based qHTS assay (AID 1963589); note: nearly all actives have a fitted effect of over 35% in size
# Procedure, shortened: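 Measures agonist-induced intracellular calcium rise. Stable human CHRM1 CHO line, 1 h dye load at 37 C, compounds from DMSO, kinetic fluorescence read.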
# [13] = cAMP Responsive Elements (CRE) small molecule agonists, cell-based qHTS assay (AID 1963590)
# Procedure, shortened: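 A CRE-responsive beta-lactamase reporter in HEK 293T cells was used. Treatment ran 3 h at 37 C; detection used LiveBLAzer B/G FRET substrate for 2 h at room temperature.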
# [14] = cAMP Responsive Elements (CRE) small molecule antagonists, cell-based qHTS assay (AID 1963591; active = well fitted inhibition curve with a large enough effect in the signal ratio in the repeat runs, not every such curve was filed as active; the % refers to the signal ratio)
# Procedure, shortened: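 HEK293T cells carrying a CRE-driven beta-lactamase reporter receive compound and NKH477 (0.25 uM final) for 3 h. Fluorescence from LiveBLAzer B/G FRET substrate is read after 2 h at room temperature.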
# [15] = molecular target: Beta-2 adrenergic receptor (Homo sapiens) (UniProt P07550); test: Adrenergic beta2 receptor (ADRB2) small molecule agonists, cell-based qHTS assay (AID 1963593);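 note: CHO cells stably overexpressing human ADRB2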
# Sequence of Beta-2 adrenergic receptor (Homo sapiens) (P07550 whole entry, looked up): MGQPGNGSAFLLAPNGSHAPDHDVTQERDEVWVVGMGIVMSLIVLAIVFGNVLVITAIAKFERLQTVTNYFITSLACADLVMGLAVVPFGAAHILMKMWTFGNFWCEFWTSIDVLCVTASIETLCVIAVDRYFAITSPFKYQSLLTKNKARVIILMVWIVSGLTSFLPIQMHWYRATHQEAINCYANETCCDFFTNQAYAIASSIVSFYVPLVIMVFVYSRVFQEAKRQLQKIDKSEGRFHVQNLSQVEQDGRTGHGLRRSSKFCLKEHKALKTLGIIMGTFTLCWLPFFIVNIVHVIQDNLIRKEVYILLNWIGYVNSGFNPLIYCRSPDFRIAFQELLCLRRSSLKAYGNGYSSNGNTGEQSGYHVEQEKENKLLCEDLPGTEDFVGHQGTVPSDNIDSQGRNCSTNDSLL
# Procedure, shortened: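 CHO cells stably over-expressing ADRB2 were plated overnight at 37C, then dosed with compounds plus a stimulation mix containing 100uM IBMX and 25uM Ro-20-1724 for 0.5hr at room temperature. cAMP was measured by HTRF competition, 1hr.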
# [16] = molecular target: D(2) dopamine receptor (Homo sapiens) (UniProt P14416); test: Dopamine D2 receptor (DRD2) small molecule agonists, cell-based qHTS assay (AID 1963594); note: nearly all actives have a fitted effect of over 35% in size
# Sequence of D(2) dopamine receptor (Homo sapiens) (P14416 whole entry, looked up): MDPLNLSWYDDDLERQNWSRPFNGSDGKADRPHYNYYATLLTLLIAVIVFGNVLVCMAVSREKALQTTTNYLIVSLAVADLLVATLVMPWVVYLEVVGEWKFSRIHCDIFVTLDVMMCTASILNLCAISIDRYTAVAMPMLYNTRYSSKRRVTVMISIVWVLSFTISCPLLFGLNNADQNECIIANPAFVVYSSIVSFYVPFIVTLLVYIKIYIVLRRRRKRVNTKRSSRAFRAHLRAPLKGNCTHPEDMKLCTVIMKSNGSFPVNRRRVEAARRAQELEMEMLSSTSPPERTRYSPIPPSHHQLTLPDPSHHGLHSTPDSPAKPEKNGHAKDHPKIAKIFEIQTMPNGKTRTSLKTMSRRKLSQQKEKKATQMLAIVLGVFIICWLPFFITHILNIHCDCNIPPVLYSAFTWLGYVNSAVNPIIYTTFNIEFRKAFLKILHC
# Procedure, shortened: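 cAMP accumulation in DRD2-HEK293 cells measured by HTRF after 1 h detection; compounds added 10 min before NKH477 (200nM […]) forskolin-analogue stimulation, 30 min at room temperature, with Ro20-1724 present at 0.1 mM final.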
# [17] = molecular target: D(2) dopamine receptor (Homo sapiens) (UniProt P14416); test: Dopamine D2 receptor (DRD2) small molecule antagonists, cell-based qHTS assay (AID 1963595; active = well fitted inhibition curve with a large enough effect in the signal ratio in the repeat runs, with a control signal flat; the % refers to the signal ratio)
# Procedure, shortened: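 Human DRD2 antagonist qHTS measuring cAMP by HTRF. The cells are exposed to compound for 10 min, then to NKH477 (200 nM) and quinpirole (12 nM) for 30 min at RT, with Ro20-1724 (0.1 mM) present throughout.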
# [18] = molecular target: Beta-2 adrenergic receptor (Homo sapiens) (UniProt P07550); test: Adrenergic beta2 receptor (ADRB2) small molecule antagonists, cell-based qHTS assay (AID 1963592); note: series mostly up to about 92 µM; nearly all actives have a fitted effect of over 50% in size
# Procedure, shortened: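 Cells (CHO, stable ADRB2 overexpression) incubated 18-20hr at 37C; compounds added from DMSO; agonist mix (1nM isoproterenol, 100uM IBMX, 25uM Ro-20-1724) added; 0.5hr RT; d2-cAMP and anti-cAMP-cryptate added; 1hr RT; 665/615 nm read.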
compound,measurement,setting,value
O=C(O)/C=C/c1ccc(O)c(O)c1,Potency,[1],inactive
same,Potency,[2],inactive
same,Potency,[3],inactive
same,Potency,[4],inactive
same,Potency,[5],inactive
same,Potency,[6],inactive
same,Potency,[7],inactive
same,Potency,[8],inactive
same,Potency,[9],inactive
same,Potency,[10],inactive
same,Potency,[11],inactive
same,Potency,[12],inactive
same,Potency,[13],inactive
same,Potency,[14],inactive
same,Potency,[15],inactive
same,Potency,[16],inactive
same,Potency,[17],inactive
COC=O,"activity change, negative = cytotoxicity",[1],-1.85% [at 8.39 µM]
same,"activity, positive = activation",[2],-9.06% [at 8.39 µM]
same,activity change,[3],"-1.66% [at 5.22 µM, hits give high values]"
same,activation,[4],-0.791% [at 6.97 µM]
same,activation,[5],2.54% [at 5.23 µM]
same,"activity change, negative = cytotoxicity",[6],-1.32% [at 5.99 µM]
same,"activity change, negative = cytotoxicity",[7],1.32% [at 5.99 µM]
same,"activity change, negative = cytotoxicity",[8],-1.7% [at 5.99 µM]
same,Potency,[9],3.09 µM (active)
same,activation,[10],-0.022% [at 7.02 µM]
same,"activity, negative = inhibition",[11],1.52% [at 5.58 µM]
same,activation,[12],-0.541% [at 6.97 µM]
same,activation,[13],-0.656% [at 8.39 µM]
same,"activity change, negative = inhibition",[14],12.8% [at 8.39 µM]
same,"activity change, negative = inhibition",[18],14.4% [at 8.39 µM]
same,activation,[16],-14.1% [at 8.39 µM]
same,"activity change, negative = inhibition",[17],-12.2% [at 8.38 µM]
CCCC(=O)OC/C=C(\C)CCC=C(C)C,Potency,[1],inactive
same,Potency,[2],inactive
same,Potency,[3],inactive
same,Potency,[4],inactive
same,Potency,[5],inactive
same,Potency,[6],inactive
same,Potency,[7],inactive
same,Potency,[8],inactive
same,Potency,[9],inactive
same,Potency,[10],inactive
same,Potency,[11],inactive
same,Potency,[12],inactive
same,Potency,[13],inactive
same,Potency,[14],inactive
same,Potency,[18],inactive
same,Potency,[16],inactive
CCC(=O)OCCOc1ccccc1,Potency,[1],inactive
same,Potency,[2],inactive
same,Potency,[3],inactive
same,Potency,[4],inactive
same,Potency,[5],inactive
same,Potency,[6],inactive
same,Potency,[7],inactive
same,Potency,[8],inactive
same,Potency,[9],inactive
same,Potency,[10],inactive
same,Potency,[11],inactive
same,Potency,[12],inactive
same,Potency,[13],inactive
same,Potency,[14],inactive
same,Potency,[18],inactive
same,Potency,[16],inactive
same,Potency,[17],inactive
CC(C)CCCCCOC(=O)CCCCC(=O)OCCCCCC(C)C,Potency,[1],inactive
same,Potency,[2],48.6 µM (active)
same,Potency,[3],inactive
same,Potency,[4],inactive
same,Potency,[5],inactive
same,Potency,[6],inactive
same,Potency,[7],inactive
same,Potency,[8],inactive
same,Potency,[9],inactive
same,Potency,[10],inactive
same,Potency,[11],inactive
same,Potency,[12],inactive
same,Potency,[13],inactive
same,Potency,[14],inactive
same,Potency,[18],inactive
same,Potency,[16],inactive
same,Potency,[17],inactive
CC[C@@]1(c2ccccc2)NC(=O)N(C)C1=O,Potency,[1],inactive
same,Potency,[2],inactive
same,Potency,[3],inactive
same,Potency,[4],inactive
same,Potency,[5],inactive
same,Potency,[6],inactive
same,Potency,[7],inactive
same,Potency,[8],inactive
same,Potency,[9],inactive
same,Potency,[10],inactive
same,Potency,[11],inactive
same,Potency,[12],inactive
same,Potency,[13],inactive
same,Potency,[14],inactive
same,Potency,[18],inactive
same,Potency,[16],inactive
same,Potency,[17],inactive
CCCCNCC,Potency,[1],inactive
same,Potency,[2],inactive
same,Potency,[3],inactive
same,Potency,[4],inactive
same,Potency,[5],inactive
same,Potency,[6],inactive
same,Potency,[7],inactive
same,Potency,[8],inactive
same,Potency,[9],inactive
same,Potency,[10],inactive
same,Potency,[11],inactive
same,Potency,[12],inactive
same,Potency,[13],inactive
same,Potency,[14],inactive
same,Potency,[18],inactive
same,Potency,[16],inactive
same,Potency,[17],inactive
